A short description of experiment [1]: anti-His antibody binders, primary screen, artefact control for SMM control protein annotation, biochemical, small-molecule microarray, 635 nm fluorescence (AID 1128).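 Also: score merges feature fluorescence with signal-to-noise for each printed compound spot.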 Conditions: anti-His Alexa647 antibody binding, higher = more signal.
The subject of experiment [2] is Human papillomavirus type 1a E7 protein (residues 1-88). The experiment can be described thus: HPV1a E7 small-molecule binders, primary screen, biochemical, small-molecule microarray, residues 1-88, 635 nm (AID 1129). The following applies: small-molecule microarray binding, fluorescence 635 nm; higher = more signal.
Experiment [3] deals with Focal adhesion kinase 1 (Homo sapiens) (UniProt Q05397). The experiment can be described thus: small-molecule microarray binders of FAK, primary screen, biochemical, 635/667 nm fluorescence, BSA, DTT (AID 1130).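 Also: composite of spot emission at 667 nm and signal to noise over triplicate slides.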 The following applies: PTK2 binding, 635 nm fluorescence, higher = more signal.
Focal adhesion kinase 1 (Homo sapiens), sequence (Q05397 whole entry, looked up): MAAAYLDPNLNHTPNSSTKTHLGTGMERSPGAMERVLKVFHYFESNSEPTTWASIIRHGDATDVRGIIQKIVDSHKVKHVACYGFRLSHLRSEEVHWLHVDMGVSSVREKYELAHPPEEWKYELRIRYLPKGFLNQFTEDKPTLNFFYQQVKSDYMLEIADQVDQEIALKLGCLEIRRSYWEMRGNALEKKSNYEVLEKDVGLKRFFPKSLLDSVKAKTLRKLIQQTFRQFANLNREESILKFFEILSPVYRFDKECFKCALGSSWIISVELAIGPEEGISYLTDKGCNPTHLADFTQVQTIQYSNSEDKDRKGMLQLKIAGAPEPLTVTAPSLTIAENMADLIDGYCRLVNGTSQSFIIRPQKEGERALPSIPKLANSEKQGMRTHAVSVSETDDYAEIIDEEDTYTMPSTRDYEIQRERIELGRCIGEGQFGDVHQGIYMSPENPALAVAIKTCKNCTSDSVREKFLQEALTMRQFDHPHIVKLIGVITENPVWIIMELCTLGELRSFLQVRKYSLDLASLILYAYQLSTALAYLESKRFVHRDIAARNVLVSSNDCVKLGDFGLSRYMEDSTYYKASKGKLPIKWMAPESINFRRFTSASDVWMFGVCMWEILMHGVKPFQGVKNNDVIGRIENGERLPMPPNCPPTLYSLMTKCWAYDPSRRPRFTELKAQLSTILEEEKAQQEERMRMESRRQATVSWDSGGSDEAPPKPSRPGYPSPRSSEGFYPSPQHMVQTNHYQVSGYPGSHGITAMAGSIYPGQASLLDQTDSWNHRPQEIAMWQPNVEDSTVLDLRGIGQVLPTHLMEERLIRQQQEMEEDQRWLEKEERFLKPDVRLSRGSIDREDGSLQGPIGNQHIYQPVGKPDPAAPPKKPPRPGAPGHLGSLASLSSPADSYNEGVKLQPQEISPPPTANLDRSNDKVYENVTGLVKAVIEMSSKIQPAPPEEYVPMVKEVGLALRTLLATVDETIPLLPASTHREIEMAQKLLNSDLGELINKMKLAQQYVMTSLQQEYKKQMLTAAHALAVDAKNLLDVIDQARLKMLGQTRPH
Experiment [4] has as its system Fibrinogen (Alexa647-labelled). Put plainly: fibrinogen binders on compound microarrays, profiling panel, artefact control for SMM control-protein annotation, biochemical, small-molecule microarray, 635/667 nm fluorescence (AID 1131).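 Also: z-score merges 667 nm fluorescence with per-spot signal-to-noise over triplicate slides.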 Conditions: fibrinogen-A647 binding fluorescence, higher = more signal.
The target of experiment [5] is Follistatin (Homo sapiens) (UniProt P19883). Put plainly: follistatin binders on small-molecule microarrays, primary screen, biochemical, small-molecule microarray, 635/667 nm fluorescence (AID 1132). The following applies: FST binding, 635 nm fluorescence, higher = more signal.
Follistatin (Homo sapiens), sequence (P19883 whole entry, looked up): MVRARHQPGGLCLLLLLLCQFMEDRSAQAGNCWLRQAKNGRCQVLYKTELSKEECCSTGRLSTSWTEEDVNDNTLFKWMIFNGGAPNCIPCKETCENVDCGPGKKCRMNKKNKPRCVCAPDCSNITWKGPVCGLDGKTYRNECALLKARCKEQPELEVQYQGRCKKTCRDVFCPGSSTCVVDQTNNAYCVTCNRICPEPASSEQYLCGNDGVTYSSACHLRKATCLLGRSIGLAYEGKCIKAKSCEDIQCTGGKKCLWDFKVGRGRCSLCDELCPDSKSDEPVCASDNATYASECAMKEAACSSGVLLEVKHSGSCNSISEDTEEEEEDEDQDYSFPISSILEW
Experiment [6] addresses Fibroblast growth factor 2 (Homo sapiens) (UniProt P09038). The experiment can be described thus: FGF2 binders on small-molecule microarrays, primary screen, biochemical, small-molecule microarray, 635/667 nm fluorescence (AID 1133). The following applies: small-molecule microarray binding, FGF2, fluorescence 635/667; higher = more signal.
A short description of experiment [7]: mitochondrial membrane potential change in A549 cells, profiling panel, cell-based, JC-1 fluorescence, basal, 24 h, 100 nL (AID 1138).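 Also: A549 lung adenocarcinoma cells under basal conditions with no added stimulus; test concentration not given here.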 The following applies: higher = more signal.
The subject of a further experiment is Lefty1. The experiment can be described thus: Lefty1 binders on small-molecule microarrays, primary screen, biochemical, small-molecule microarray, 635/667 nm fluorescence (AID 1139). Conditions: small-molecule microarray binding, fluorescence 635/667; higher = more signal.
Experiment [8] concerns wheat germ agglutinin (Triticum aestivum), Alexa647-labelled. Put plainly: wheat germ agglutinin binders on compound microarrays, profiling panel, artefact control for SMM control-protein annotation, biochemical, small-molecule microarray, 635/667 nm fluorescence (AID 1140).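 Also: score merges 667 nm feature emission with signal to noise over triplicate slides.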 Conditions: WGA-A647 binding, 635 nm fluorescence, higher = more signal.
The target in experiment [9] is Luciferin 4-monooxygenase (Photinus pyralis) (UniProt P08659). Put plainly: firefly luciferase enzyme inhibitors, primary screen, biochemical, luminescence, purified enzyme, 2006 set (AID 1141).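 Also: cell-free assay with purified firefly luciferase at 100 ng per well in PBS; test concentration not given here.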 Conditions: SteadyGlo luminescence, 30 min, higher = more signal, called active from +8 up or from −8 down.
Luciferin 4-monooxygenase (Photinus pyralis), sequence (P08659 whole entry, looked up): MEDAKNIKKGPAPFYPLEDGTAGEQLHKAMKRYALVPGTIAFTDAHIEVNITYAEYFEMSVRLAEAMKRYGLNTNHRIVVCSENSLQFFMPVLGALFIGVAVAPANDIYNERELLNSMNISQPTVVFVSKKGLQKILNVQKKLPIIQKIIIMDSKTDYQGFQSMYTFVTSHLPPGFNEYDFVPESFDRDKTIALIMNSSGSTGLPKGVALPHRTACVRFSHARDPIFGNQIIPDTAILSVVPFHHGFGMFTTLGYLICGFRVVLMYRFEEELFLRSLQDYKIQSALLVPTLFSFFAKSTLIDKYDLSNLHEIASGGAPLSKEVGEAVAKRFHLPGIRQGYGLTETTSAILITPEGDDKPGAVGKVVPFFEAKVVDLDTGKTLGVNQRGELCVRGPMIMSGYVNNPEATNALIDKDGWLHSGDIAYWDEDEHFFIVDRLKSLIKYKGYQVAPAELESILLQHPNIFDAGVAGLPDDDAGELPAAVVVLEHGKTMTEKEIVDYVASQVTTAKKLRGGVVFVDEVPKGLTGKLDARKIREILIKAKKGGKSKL
The test system of experiment [10] is Wnt5a (protein binding on small-molecule microarray). Put plainly: Wnt5a binders on small-molecule microarray, primary screen, biophysical, 635/667 nm fluorescence (AID 1142).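 Also: fluorescence read at 667 nm with signal to noise per printed feature.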 Conditions: 635 nm fluorescence, higher = more signal.
Experiment [11] in a line: cell viability in Huh7 cells, primary screen, cytotoxicity control for HCV replication inhibitor project, CellTiter-Glo luminescence, basal, 48 h (AID 1143).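 Also: Huh7 hepatoma cells carrying a hepatitis C replication reporter with no stimulus; test concentration not given here.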 The following applies: Huh7 HCV replicon, higher = more signal, called active from +8 up or from −8 down. For orientation: In ATP-based viability assays light output follows the ATP content of the culture.
The nature of experiment [12]: P. aeruginosa biofilm formation inhibitors, primary screen, PAO1 strain, BacTiter-Glo luminescence, LB-PBS (AID 1144). The following applies: 12 h, higher = more signal.
Experiment [13] can be described thus: CREB reporter modulators without forskolin, primary screen, cell-based, PC12, CRE-LacZ reporter, unstimulated (AID 1145). The following applies: no forskolin, luminescence, 4.5 h, higher = more signal, called active from +8 up or from −8 down.
Experiment [14] is described as follows: CREB reporter modulators under forskolin, primary screen, cell-based, PC12, CRE-LacZ reporter, forskolin-stimulated (AID 1146).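 Also: PC12 cells with 6xCRE LacZ reporter stimulated by forskolin 10 µM; beta-galactosidase reporter signal reflecting CREB driven transcription.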 The following applies: luminescence, 4.5 h, higher = more signal, called active from +8 up or from −8 down.
For experiment [15], the target named is Streptavidin (Streptomyces avidinii) (UniProt P22629). The experiment can be described thus: streptavidin binders on small-molecule microarray, primary screen, artefact control for SMM compound annotation, biophysical, 635/667 nm fluorescence (AID 1147).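 Also: signal reflects streptavidin binding to arrayed compounds as a control protein.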 The following applies: streptavidin binding, higher = more signal.
Streptavidin (Streptomyces avidinii), sequence (P22629 whole entry, looked up): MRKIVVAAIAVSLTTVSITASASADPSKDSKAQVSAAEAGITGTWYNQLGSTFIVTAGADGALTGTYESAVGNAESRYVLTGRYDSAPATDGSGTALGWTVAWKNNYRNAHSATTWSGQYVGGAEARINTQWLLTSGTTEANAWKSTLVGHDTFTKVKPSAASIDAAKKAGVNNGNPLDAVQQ
A short description of experiment [16]: small-molecule binders of probe aInhba, primary screen, biochemical, small-molecule microarray, 635/667 nm fluorescence (AID 1148).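 Also: score merges 667nm spot fluorescence with signal-to-noise for antibody binding to printed compounds.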 The following applies: higher = more signal.
The target in experiment [17] is Torsin-1A (Homo sapiens) (UniProt O14656). The experiment can be described thus: torsin A binders from cell lysate, primary screen, small-molecule microarray, wild-type, 635/667 nm (AID 1149). The following applies: COS7 hTOR1A-WT lysate, 635 nm fluorescence, higher = more signal.
Torsin-1A (Homo sapiens), sequence (O14656 whole entry, looked up): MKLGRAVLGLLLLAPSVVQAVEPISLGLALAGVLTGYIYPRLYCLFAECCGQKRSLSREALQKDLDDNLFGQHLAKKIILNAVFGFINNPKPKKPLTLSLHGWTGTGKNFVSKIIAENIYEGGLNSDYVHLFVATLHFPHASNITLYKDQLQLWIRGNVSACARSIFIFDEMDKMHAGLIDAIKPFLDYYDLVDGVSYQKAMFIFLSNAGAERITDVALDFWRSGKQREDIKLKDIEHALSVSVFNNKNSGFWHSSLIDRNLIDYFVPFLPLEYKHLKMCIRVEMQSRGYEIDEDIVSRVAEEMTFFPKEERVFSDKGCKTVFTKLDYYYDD
Experiment [18] shares this target. Put plainly: small-molecule binders of mutant TOR1A in lysate, primary screen, cell lysate, small-molecule microarray, COS7 lysate, 635/667 nm fluorescence (AID 1150).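 Also: score pools 667 nm emission and signal to noise measuring lysate protein binding.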 The following applies: COS7 hTOR1A mutant lysate, 635 nm fluorescence, higher = more signal.
Experiment [19] relates to Sonic hedgehog protein (Shh). The experiment can be described thus: small-molecule binders of Shh protein, primary screen, biochemical, small-molecule microarray, 635/667 nm fluorescence (AID 1151).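 Also: Shh protein binding to compounds spotted on small-molecule microarray slides; score combines spot fluorescence intensity with signal-to-noise across triplicate slides.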 Conditions: small-molecule microarray binding, 635 nm fluorescence; higher = more signal.

Active and inactive are the calls of the source. Unless noted, no rule for the calls is given here.

Fibroblast growth factor 2 (Homo sapiens), sequence (P09038 whole entry, looked up): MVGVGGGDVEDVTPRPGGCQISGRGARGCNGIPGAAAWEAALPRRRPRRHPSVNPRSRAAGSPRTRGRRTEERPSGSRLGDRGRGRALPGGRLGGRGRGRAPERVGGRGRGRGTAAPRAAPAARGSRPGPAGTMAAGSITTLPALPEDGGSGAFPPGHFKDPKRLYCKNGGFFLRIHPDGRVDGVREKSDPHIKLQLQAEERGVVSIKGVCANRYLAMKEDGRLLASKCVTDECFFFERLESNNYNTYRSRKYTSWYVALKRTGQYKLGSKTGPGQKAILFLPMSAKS

As for `CCCNC(=O)[C@@]1(c2ccc([N+](=O)[O-])cc2)CC(=O)N(CC23CC4CC(CC(C4)C2)C3)[C@@H]1c1ccc(CO)cc1I`, the composite z-score is 1.02 in experiment [1]; 1.08 in [2]; 1.19 in experiment [3]; -0.0329 in [4]; 0.541 in [5]; 0.753 in experiment [6]. Moreover, the composite z-score was -0.462 in the experiment on Lefty1; 0.519 in experiment [8]; 0.572 in experiment [10]; 0.131 in experiment [15]; 0.834 in experiment [16]; 0.253 in the experiment with Torsin-1A (Homo sapiens) [17]. Further, the composite z-score came out at 0.55 with Torsin-1A (Homo sapiens) [18] and 0.825 in experiment [19]. The z-score in [7] is 1.04; in experiment [9], -0.1 (inactive); in experiment [11] it was -5.46 (inactive); in [12], 0.468 (inactive); in [13] it was 0.234 (inactive); in [14] it was 0.299 (inactive).

For the compound `O=C1O[C@@H](c2ccccc2)[C@@H](c2ccccc2)N2[C@@H](c3ccc(O)cc3)[C@]3(C(=O)Nc4ccc(C#CCCO)cc43)[C@@H](C(=O)O)[C@H]12`, the composite z-score was 2.29 in experiment [1]; 0.18 in [2]; 0.894 in [3]; 0.925 in experiment [4]; 1.2 in [5]; -0.196 in experiment [6]. The composite z-score in the experiment on Lefty1 was -0.22; in experiment [8], 1.34; in [10] it was 0.13; in experiment [15], 1.47; in experiment [16], 1.47; with Torsin-1A (Homo sapiens) [17], 0.0458. Moreover, the composite z-score with Torsin-1A (Homo sapiens) [18] was -0.0978; in experiment [19] it was -0.3. Further, the z-score is 0.889 in [7]; -1.18 (inactive) in experiment [9]; 0.457 (inactive) in [11]; -0.682 (inactive) in experiment [12]; 0.0921 (inactive) in experiment [13]; -0.31 (inactive) in experiment [14].

For `CCN(CC)c1ccc(N2CC=CC34O[C@@H]5/C=C\CCCOC(=O)C5[C@H]3C(=O)N(CCCO)[C@@H]4C2=O)cc1` (stereo not given in full), the composite z-score in experiment [1] is 1.54; in [2] it was -0.231; in experiment [3] it was -0.426; in experiment [4], -0.928; in [5] it was -1.05; in experiment [6], -0.942. The composite z-score with Lefty1 is -0.5; in [8], -0.137; in [10] it was -0.674; in experiment [15], -1.12; in [16] it was -0.157; with Torsin-1A (Homo sapiens) [17], -1.94. Besides, the results for the composite z-score (with Torsin-1A (Homo sapiens) [18]; in experiment [19]) were -1.45 and -0.18, respectively. The z-score in experiment [7] was 0.614; in experiment [9], -0.826 (inactive); in experiment [11], 0.273 (inactive); in experiment [12], 2.24 (inactive); in experiment [13], -0.212 (inactive); in [14], -0.473 (inactive).

With `COCCOC(=O)N1C(=O)[C@@]2(c3cc(C#Cc4ccc(OC)cc4)ccc31)[C@H](c1ccc(OCCO)cc1)N1[C@H](c3ccccc3)[C@H](c3ccccc3)OC(=O)[C@H]1[C@@H]2C(=O)N1CCc2cc(OC)c(OC)cc2C1`, the composite z-score is 0.512 in experiment [1]; 1.08 in experiment [2]; 0.272 in experiment [3]; -0.122 in [4]; 1.25 in [5]; 1.24 in [6]. For the same compound, the composite z-score with Lefty1 is 1.13; in experiment [8] it was -0.12; in experiment [10] it was 0.377; in [15], 0.482; in [16], -0.0736; with Torsin-1A (Homo sapiens) [17] it was 0.37. For the same compound, the composite z-score in the experiment with Torsin-1A (Homo sapiens) [18] was found to be 0.454; in experiment [19], 1.85. Besides, the z-score in [7] is -1.35; in experiment [9], -0.584 (inactive); in experiment [11], -2.85 (inactive); in experiment [12] it was -1.61 (inactive); in experiment [13], -1.15 (inactive); in experiment [14], -1.33 (inactive).

For the origin of these results see PubChem BioAssay.
